The source of these data is PubChem BioAssay AID652054 (National Center for Advancing Translational Sciences (NCATS), 2013).

Among all 360,000 compounds or so, about 9,100 (2.5%) were called active. Inconclusive results (about 4%) are left out. What follows is part of a selection rich in actives, with near analogues and random picks from the rest. Values without a mark were called inactive. Rule as the data show it: active = max response below about -50%; inconclusive = no clear call, values can overlap the other calls; inactive = above that.
% is scaled to controls: 0 for no effect and ±100 for the full control effect.

Sequence of D(3) dopamine receptor (Homo sapiens) (P35462 whole entry, looked up): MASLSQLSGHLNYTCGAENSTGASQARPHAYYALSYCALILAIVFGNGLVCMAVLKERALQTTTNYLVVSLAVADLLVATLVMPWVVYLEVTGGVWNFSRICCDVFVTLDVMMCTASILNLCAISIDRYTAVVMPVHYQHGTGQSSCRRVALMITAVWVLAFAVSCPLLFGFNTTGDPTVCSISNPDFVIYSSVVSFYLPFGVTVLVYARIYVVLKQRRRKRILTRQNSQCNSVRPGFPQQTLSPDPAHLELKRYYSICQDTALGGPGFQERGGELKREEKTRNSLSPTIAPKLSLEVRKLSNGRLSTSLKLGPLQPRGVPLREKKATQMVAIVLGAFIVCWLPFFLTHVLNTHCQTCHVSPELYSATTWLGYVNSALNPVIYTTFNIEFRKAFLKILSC

In this assay the target is D(3) dopamine receptor (Homo sapiens) (UniProt P35462). In words: qHTS of D3 Dopamine Receptor Antagonist: qHTS. To be noted: D3R cells, DiscoveRx beta-arrestin luminescence, antagonist mode; hits give low values. In outline:
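Cells expressing the human receptor were seeded at 1500 cells/well, incubated overnight at 37 degrees C in 5% CO2, then exposed to library compounds with dopamine controls for 90 minutes at 37 degrees C before luminescent detection.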
In general terms: In qHTS, concentration-response curves come from the screen itself.
In the case of `COCCNc1ncnc2c1ncn2[C@H]1CN(CCN2CCOCC2)C[C@@H](CO)O1`, the max response, negative = inhibition is -14.7%.

In the case of `O=c1ccc2c(-c3ccccc3S(=O)(=O)O)c3ccc(O)c(O)c3oc-2c1O`, the max response, negative = inhibition was -93.3% (active).

In the case of `CC(Sc1nnc(-c2cccs2)n1C1CC1)C(=O)NCC1CCCO1` (centres undefined), the max response, negative = inhibition was 15.9%.

On to `Cc1cccc(N(C)C(=O)c2cc3c(=O)[nH]c4ccc(C)cc4c3s2)c1`, for which the max response, negative = inhibition is -15.8%.

For `O=C(/C=C/NNC(=O)c1cccc(Br)c1)c1ccccc1`, the max response, negative = inhibition was 0%.

Turning to `COc1cc(NC(=O)COc2ccccc2Cl)ccc1NC(=O)C(C)C`, the max response, negative = inhibition is -74% (active).

For `Cc1ccc(NC(=O)C2CCCN2S(=O)(=O)c2cccc3cccnc23)c(C)c1` (centres undefined), the max response, negative = inhibition was 9.44%.

With `CCCCCNC(=O)C1C(=O)Nc2ccccc2C(=O)N1C(C)(C)C` (centres undefined), the max response, negative = inhibition is -19.2%.

`Cc1cc(Br)ccc1NC(=O)CCCOc1cc(=O)n(C)c2ccccc12`: the max response, negative = inhibition is -20.6%.

`CCN(Cc1ccncc1)C(=S)Nc1ccccc1C`: the max response, negative = inhibition is 27.7%.

As for `O=C(CCN1CCCO1)N1CCCC(N2CCN(c3cccc(C(F)(F)F)c3)CC2)C1` (centres undefined), the max response, negative = inhibition is -5.11%.

Regarding `CCc1cccc(C)c1NC(=O)COC(=O)CC1CCCC1`, the max response, negative = inhibition is -10.7%.

Turning to `OC[C@H]1O[C@@H](c2nc(-c3nc(-c4ccc(F)cc4)no3)cs2)[C@H](O)[C@@H](O)[C@H]1O`, the max response, negative = inhibition was 0%.

In the case of `Cc1ccc(C(=O)N2CCN(S(=O)(=O)N3CCOCC3)CC2)cc1`, the max response, negative = inhibition was -16.1%.

Turning to `COC(=O)c1[nH]c2ccccc2c1NC(=O)CN1CCCc2ccccc21`, the max response, negative = inhibition is 9.03%.

As for `Fc1ccc(Cn2nnnc2C(c2cccs2)N2CCCCCC2)cc1` (centres undefined), the max response, negative = inhibition is 10.3%.

In the case of `OC(c1ccc(Cl)c(F)c1)c1ncc(-c2ccccc2Cl)[nH]1` (centres undefined), the max response, negative = inhibition was -18%.

With `FC(F)(F)Oc1ccccc1C(c1nnnn1C1CCCCC1)N1CCN(C/C=C/c2ccccc2)CC1` (centres undefined), the max response, negative = inhibition was -77.9% (active).

Regarding `Cc1ccc(-c2nc3c(C)cc(Br)cn3c2Cc2ccccc2)cc1`, the max response, negative = inhibition was -0.352%.

Take `COCCNc1nc(NCc2ccc(NC(C)=O)cc2)c2sccc2n1`: the max response, negative = inhibition is 23.6%.

As to `C=CCC[C@H](CCCCC)OC(=O)/C=C/[C@H](O)[C@@H](O)C[C@@H](O)CC=C`, the max response, negative = inhibition was -8.69%.

`Cc1ccc(C(=O)NCC(=O)NC2CC2)cc1`: the max response, negative = inhibition was -5.92%.

In the case of `COc1ccc(Cl)cc1NC(=O)NCC1CCN(Cc2ccccc2F)CC1`, the max response, negative = inhibition was -85.7% (active).

Regarding `CCCNC(=O)C1(C)CCN1C(=O)Cc1ccc(-c2ccccc2)cc1` (centres undefined), the max response, negative = inhibition is -20.6%.

With `COC(=O)C(C)n1cnc2c(nnn2-c2ccc(F)cc2)c1=O` (centres undefined), the max response, negative = inhibition was 0%.

As to `CCc1nc2ccc(C(=O)NCc3ccc(OC)cc3)cn2c1N(CC)Cc1cccc(Br)c1`, the max response, negative = inhibition is 0%.

`CCCNC(=O)C1(C)CCCN(C(=O)c2cccc(OC(C)=O)c2C)C1` (centres undefined): the max response, negative = inhibition was 9.36%.

For `CC1(C)NC(=O)N(CC(=O)Nc2ccc(-c3ccccc3)cc2)C1=O`, the max response, negative = inhibition was 16.4%.

Turning to `O=C(CO/N=C/c1ccccc1O)NNC(=O)c1ccccc1Cl`, the max response, negative = inhibition was -53.5% (active).

`NC(Cc1ccc(F)cc1)c1csc(Nc2nncc3ccccc23)n1` (centres undefined): the max response, negative = inhibition was 7.2%.

Take `COc1ccc(/C(N)=N/OC(=O)Cc2ccccc2)cc1`: the max response, negative = inhibition is -0.193%.

Take `O=Nc1c(O)cc(O)c2ccccc12`: the max response, negative = inhibition was 9%.

For the compound `CC(C)C[C@H]1CNC(=S)N1C[C@H]1CCCN1C[C@H](Cc1ccc(O)cc1)N1C[C@H](Cc2ccc(O)cc2)N(CC2CCCCC2)C1=S`, the max response, negative = inhibition was 4.99%.

For the compound `Clc1ccc(-n2nnnc2CN2CCCCC2)cc1Cl`, the max response, negative = inhibition is -19.7%.

On to `Nc1ncnc2c1ncn2[C@@H]1O[C@H](CNC(=O)[C@H](N)Cc2cccnc2)[C@@H](O)[C@H]1O`, for which the max response, negative = inhibition was 1.65%.

With `COc1ccc(Cl)cc1NC(=O)C(C)N1CCc2ccccc21` (centres undefined), the max response, negative = inhibition is -7.48%.

`Cc1ccc(NC(=S)N(CCCN2CCCC2)Cc2cccn2Cc2ccc(Cl)cc2)cc1`: the max response, negative = inhibition is -19%.

As for `O=S1(=O)CC(N2CCN(CCO)CC2)CN1Cc1cn(Cc2ccc(Cl)cc2)nn1` (centres undefined), the max response, negative = inhibition is -11.2%.

Consider `CC1(Oc2cccc(F)c2)CCN(Cc2ccccc2OC(F)F)C1` (centres undefined), for which the max response, negative = inhibition was -21.8%.

As for `CCOC(=O)C1=C(c2ccc(OC)cc2)C(=O)c2ccccc2C1=O`, the max response, negative = inhibition is -64% (active).

For the compound `COc1ccc(/C=C(\NC(=O)c2ccccc2)C(=O)NCCN2CCOCC2)cc1OC`, the max response, negative = inhibition is -3.81%.

`O=C(NC(=O)N1CCOCC1)c1ccccc1`: the max response, negative = inhibition was 160%.

Take `Cc1ccc(S(=O)(=O)N2CCC(=O)N([C@H](COCc3ccccc3)Cc3ccccc3)CC2)cc1`: the max response, negative = inhibition is -4.09%.

With `O=C(O)c1ccc(NS(=O)(=O)c2cccc3nsnc23)cc1`, the max response, negative = inhibition was -88.2% (active).

Turning to `COc1cccc(CNC(=O)[C@@H]2CCCN2C(=O)[C@@H]2CCCN2C(=O)c2ccccc2)c1`, the max response, negative = inhibition was -10.4%.

With `CC(C)Cc1nc(Nc2ccc(S(=O)(=O)N3CCCC3)cc2)c2nnn(Cc3ccccc3)c2n1`, the max response, negative = inhibition was -27.2%.

Turning to `COc1cccc(C(NC(C)=O)c2nc(-c3cnc4ccccc4c3)cs2)c1` (centres undefined), the max response, negative = inhibition is 11.3%.

With `CC1(C(=O)NCc2ccccc2)CSCC(=O)N1CCCn1ccnc1` (centres undefined), the max response, negative = inhibition was 11.4%.

`c1cc(-c2ccc3[nH]ccc3c2)n2ccnc2c1`: the max response, negative = inhibition was 0%.

In the case of `Cc1ccc2c(c1)C1CN(C)CCC1N2S(=O)(=O)c1cccc(F)c1` (centres undefined), the max response, negative = inhibition was -54.7% (active).

Turning to `NC(=O)c1ccc(CN2CCC(Cc3ccccc3)CC2)cc1`, the max response, negative = inhibition is -23.1%.

For `COc1ccccc1/C=C/CN1CCC(CO)(Cc2ccccc2)CC1`, the max response, negative = inhibition was -76.1% (active).

For `CCC(=O)c1ccc(N2CCN(C(=O)c3cc([N+](=O)[O-])ccc3F)CC2)c(F)c1`, the max response, negative = inhibition was 15%.

For `CC(C)(C(=O)N1CCC1(C)C(=O)NS(=O)(=O)c1ccc(Br)cc1)c1ccccc1` (centres undefined), the max response, negative = inhibition was 11.9%.
